In PubChem BioAssay AID488922 (Johns Hopkins Ion Channel Center, 2010):
About 3,800 (1.2%) of roughly 310,000 compounds were called active.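 How the source made its calls: active means ratio B-score over 3 SD below the library mean, with starting fluorescence within 5 SD of its mean; inactive means the rest, inconclusive results apart.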 The entries come from a sample that favours actives as a whole.

What follows are compounds tested against Potassium channel subfamily K member 9 (Homo sapiens) (UniProt Q9NPC2) (assay: KCNK9 potassium channel inhibitors, primary screen, HEK293 cells, thallium flux (AID 488922;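 on B-score: negative B-score means less thallium flux so channel inhibition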)). Conditions: HEK293 KCNK9, FluxOR thallium flux fluorescence, at 10 µM; hits give low values.
Sequence of Potassium channel subfamily K member 9 (Homo sapiens) (Q9NPC2 whole entry, looked up): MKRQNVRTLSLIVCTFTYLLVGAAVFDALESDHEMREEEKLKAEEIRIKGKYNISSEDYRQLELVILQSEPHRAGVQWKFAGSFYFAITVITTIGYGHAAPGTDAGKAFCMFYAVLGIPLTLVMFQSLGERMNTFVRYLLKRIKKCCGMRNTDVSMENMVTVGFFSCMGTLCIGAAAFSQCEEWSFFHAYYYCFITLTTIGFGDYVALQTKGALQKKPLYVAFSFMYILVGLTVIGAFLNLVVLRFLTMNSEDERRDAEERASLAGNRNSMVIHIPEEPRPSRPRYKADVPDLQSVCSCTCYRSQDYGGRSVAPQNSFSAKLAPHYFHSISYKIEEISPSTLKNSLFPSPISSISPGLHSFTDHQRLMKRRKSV

| SMILES | B-score |
| --- | --- |
| CCCC(C(=O)n1nc(C)cc1C)C(NS(=O)(=O)c1ccc(C)cc1)c1ccccc1 (stereo unspecified) | inactive |
| CCCCNS(=O)(=O)c1ccc2nc(SCC(=O)Nc3cc(C)cc(C)c3)[nH]c2c1 | inactive |
| COc1ccc(OC)c(C(=O)c2coc3ccc(OC)cc23)c1 | -15 (active) |
| Cc1ccc(N2C(=O)C(NC(=O)c3c(F)cccc3F)(C(F)(F)F)C3=C2CC(C)(C)CC3=O)cc1 (stereo unspecified) | inactive |
| CCOc1ccc2c(c1)C(c1ccc(C)cc1)=NNC(c1ccc(C)cc1)=N2 | inactive |
| CCc1cc2c(=O)n(-c3ccccc3)c(SCC(=O)O)nc2s1 | inactive |
| COc1ccc(C(=O)N2CCc3cc(OC)c(OC)cc3C2c2cccc([N+](=O)[O-])c2)cc1 (stereo unspecified) | -15.3 (active) |
| CC1(C)CC(=O)CC2(C1)NCC(c1ccccc1Cl)c1c2[nH]c2ccccc12 (stereo unspecified) | -14.9 (active) |
| CN(CC(=O)Nc1ccc(F)cc1)CC(=O)Nc1ccc(Cl)c(S(=O)(=O)N2CCOCC2)c1 | inactive |
| CCOc1ccc(CN(Cc2ccco2)S(=O)(=O)c2ccc(-n3cnnn3)c(OC)c2)cc1 | inactive |
| Cc1ccc(N/N=C2\COC(C)(C)CC2=O)cc1 | inactive |
| COC(=O)c1ccccc1Sc1c(/C=N/OCc2ccc(Cl)cc2)c(C(F)(F)F)nn1C | inactive |
| Cc1cc2ccccn2c1C(=O)c1cccc(F)c1 | -13.4 (active) |
| COc1ccccc1NC(=O)c1cc(Cl)nnc1Cl | inactive |
| CC1CC(C)CN(S(=O)(=O)c2cccc3nonc23)C1 (stereo unspecified) | inactive |
| COc1ccc(C2CC(c3cccs3)=NN2c2nc(C)c(C(C)=O)s2)cc1OC (stereo unspecified) | inactive |
| Cc1csc(=Nc2ccccc2)n1CCO | inactive |
| COc1ccc(C2CC(c3cccs3)=NN2C(=O)CSc2nncs2)cc1OC (stereo unspecified) | inactive |
| COc1ccccc1N1CCN(c2ncnc3sc(C)c(-c4ccccc4)c23)CC1 | -16.5 (active) |
| O=C(/C=C/c1cccs1)c1cc(Cl)ccc1OC(=O)N1CCOCC1 | inactive |
| Cc1cc(SCc2c(F)cccc2Cl)nc(=O)[nH]1 | inactive |
| N#Cc1ccc(C(c2nnnn2CCc2ccccc2)N2CCCCCC2)cc1 (stereo unspecified) | -7.47 (active) |
| COc1ccc(-c2csc(NC(=O)COC(=O)c3ccc(Br)o3)n2)cc1 | inactive |
| CC(=O)c1ccc(NC(=O)CCNS(=O)(=O)c2cc(Br)cnc2N)cc1 | inactive |
| CCOC(=O)N/N=C/c1cn(Cc2ccccc2Cl)c2ccccc12 | -9.45 (active) |
| CCCCCCCCC(=O)NCCOc1ccccc1 | inactive |

| SMILES | B-score |
| --- | --- |
| O=C(N/N=C/c1cccnc1)c1cc2ccccc2cc1O | inactive |
| O=C(/C=C/c1cccc([N+](=O)[O-])c1)N1CCN(Cc2ccccc2)CC1 | inactive |
| CCNCCC(=O)N1c2ccccc2Sc2ccc(NC(=O)OCC)cc21 | inactive |
| Cc1cc(Cl)ccc1C(=O)C1CCCN(C(=O)CCN2CCCO2)C1 (stereo unspecified) | inactive |
| CCCNC(=O)CN(Cc1ccccc1F)S(=O)(=O)c1ccc(C)cc1 | inactive |
| CCc1ccccc1NC(=O)/C(=C/c1ccccc1)c1ccccc1 | -8.86 (active) |
| Cc1ccc(C2=Nc3c(ccc4ccccc34)C(c3ccncc3)=NN2)cc1 | -10.7 (active) |
| CCOC(=O)[C@@H]1[C@H]2COc3cc(OC)ccc3[C@H]2N2C(=O)N(c3ccc(F)cc3)C(=O)[C@]12C | inactive |
| CC1=NN(C(=O)Cc2ccc(C)cc2)C(O)(c2cccnc2)C1 (stereo unspecified) | inactive |
| CCCOc1ccc2c3c(c(=O)oc2c1OCCC)CCC3 | -13.7 (active) |
| Cc1ccc(C2(C)NC(=O)N(CC(=O)Nc3ccccc3C(=O)N3CCCCC3)C2=O)cc1 (stereo unspecified) | inactive |
| Cc1ccc(CNC(=O)CCS(=O)(=O)c2ccc3c(c2)CC(C)N3C(=O)C2CC2)o1 (stereo unspecified) | inactive |
| Cc1cccc(C)c1NC(=O)c1ccc(CN2CCc3ccccc3C2)cc1 | inactive |
| O=C(Nc1cc(C(F)(F)F)ccc1Cl)C(=O)N1CCCCC1 | inactive |
| Cn1cc(CCC(=O)NCc2ccc3c(c2)OCO3)c2ccccc21 | inactive |
| CNC1(c2nnnn2-c2c(C)cccc2C)CCOC(C)(C)C1 (stereo unspecified) | inactive |
| CCNC(=O)CSc1nc(-c2ccccc2)cs1 | inactive |
| O=C(c1cc(Cl)cc(Cl)c1)N1CCC(=O)N(C(COCc2ccccc2)Cc2ccccc2)CC1 (stereo unspecified) | inactive |
| Cc1ccc(CCNC(=O)c2ccc3nc4ccccc4c(=O)n3c2)cc1 | inactive |
| Cc1ccccc1C(=O)Nc1ccccc1NC(=O)c1ccccc1C | inactive |
| COC(=O)c1sccc1NC(=O)c1cc(OC)c(OC)c(OC)c1 | inactive |
| Cc1cc(C)cc(C(=O)N2CCN=C2SCc2ccc([N+](=O)[O-])cc2)c1 | -7.18 (active) |
| CC[C@]1(c2ccccc2OC)C(=O)N(C(=O)OC)N1C(=O)OC | inactive |
| Cc1ccc(-c2csc(-c3c[nH]c4ccccc34)n2)cc1 | inactive |
| Cc1cc(Oc2ccc(Cl)cc2)nc(SCC(=O)c2ccccc2)n1 | -11.2 (active) |
